Experimental data taken from PubChem BioAssay (NCI).
The panel holds about 79,000 compounds, 15% with a hit somewhere; the sample as a whole holds those more often. Values without a mark were called inactive. Active and inactive are the calls of the source. Rule as the data show it: active = growth inhibition above about 70%; inactive = the rest.

Tests used:
[1] = NCI Yeast Anticancer Drug Screen. Data for the rad50 strain (AID 155);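 also: 0% = growth of vehicle-only cultures of the same strain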; conditions: S. cerevisiae rad50 strain growth inhibition, active compounds read high
How it was run: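 Growth of the mutant yeast was measured after compound exposure and referenced to vehicle-treated cultures.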

[2] = NCI Yeast Anticancer Drug Screen. Data for the mec2-1 strain (AID 157); conditions: S. cerevisiae mec2-1 strain, active compounds read high
How it was run: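 Cells of the genetically defined mec2-1 yeast strain are incubated with test compound. Inhibition of growth is calculated against vehicle-treated controls.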

[3] = NCI Yeast Anticancer Drug Screen. Data for the sgs1 mgt1 strain (AID 161);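 also: 0% = growth of cultures given vehicle only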; conditions: S. cerevisiae sgs1 mgt1 strain, active compounds read high
How it was run: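 Test agents were incubated with a DNA-repair-mutant yeast strain. Growth was then read and compared against vehicle-treated controls.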

[4] = NCI Yeast Anticancer Drug Screen. Data for the cln2 rad14 strain (AID 165);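 also: 0% = growth equal to vehicle treated cultures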; conditions: S. cerevisiae cln2 rad14 strain, active compounds read high
How it was run: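 The screen exposed genetically defined yeast (cln2 rad14) to test compounds and scored growth inhibition relative to vehicle-treated controls.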

[5] = NCI Yeast Anticancer Drug Screen. Data for the bub3 strain (AID 167); conditions: S. cerevisiae bub3 mutant strain, active compounds read high
How it was run: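 Whole-cell yeast assay. The mutant strain was incubated with compounds, and growth inhibition was determined by comparison with vehicle-treated cells.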

[6] = NCI Yeast Anticancer Drug Screen. Data for the mlh1 rad18 strain (AID 175); conditions: S. cerevisiae mlh1 rad18 strain growth inhibition, active compounds read high
How it was run: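 Compound-treated yeast growth, normalised to vehicle controls. Strain bears defined DNA repair mutations.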

[7] = at 5.0 µM (retest, dose inferred, filed as 0.5)
[8] = at 50.0 µM (retest, dose inferred, filed as 5.0)

SMILES	growth inhibition [1, 7]	growth inhibition [1, 8]	growth inhibition ([1]; at 50.0 µM)	growth inhibition [2, 7]	growth inhibition [2, 8]	growth inhibition ([2]; at 50.0 µM)	growth inhibition [3, 7]	growth inhibition [3, 8]	growth inhibition ([3]; at 50.0 µM)	growth inhibition [4, 7]	growth inhibition [4, 8]	growth inhibition ([4]; at 50.0 µM)	growth inhibition [5, 7]	growth inhibition [5, 8]	growth inhibition ([5]; at 50.0 µM)	growth inhibition [6, 7]	growth inhibition [6, 8]	growth inhibition ([6]; at 50.0 µM)
O=C1C=CC(=O)N1C1c2ccccc2-c2ccccc21	99% (active)	99% (active)	99.5% (active)	100% (active)	100% (active)	99.1% (active)	99% (active)	100% (active)	99.5% (active)	77% (active)	99% (active)	98% (active)	100% (active)	100% (active)	99.5% (active)	99% (active)	99% (active)	97.1% (active)
Oc1ccc(-c2ccccc2)cc1Br	14%	99% (active)	99.4% (active)	3%	100% (active)	99.7% (active)	1%	99% (active)	99.5% (active)	-9%	99% (active)	98.5% (active)	-3%	99% (active)	99.5% (active)	9%	99% (active)	99.5% (active)
CC[N+]1(C)CCC(O)(/C=C/c2ccccc2)C(C(=O)/C=C/c2ccccc2)C1 (stereo not given)	7%	98% (active)	99.3% (active)	11%	99% (active)	99.7% (active)	12%	54%	99.2% (active)	8%	98% (active)	83% (active)	7%	99% (active)	99.3% (active)	11%	99% (active)	99.3% (active)
O=C1NC2(C=Cc3c(ccc4ccccc34)O2)Oc2ccccc21 (stereo not given)	-12%	-8%	44.5%	-16%	-7%	10%	6%	11%	34%	31%	48%	24.4%	4%	-8%	7.65%	-3%	3%	62%
NCCSC1(O)C(=O)c2ccccc2-c2ccccc21 (stereo not given)	6%	98% (active)	98.8% (active)	84% (active)	99% (active)	98.2% (active)	32%	99% (active)	99.1% (active)	-14%	99% (active)	96.2% (active)	79% (active)	99% (active)	97.8% (active)	57%	99% (active)	98.8% (active)
COc1ccc(C(C#N)=C2C=CC(=NOC(=O)Nc3ccccc3)C=C2)cc1	41%	82% (active)	88.4% (active)	28%	92% (active)	93.1% (active)	68%	96% (active)	94.8% (active)	4%	91% (active)	-1.4%	12%	37%	69.1%	33%	91% (active)	96.3% (active)
CCCCOP(=O)(OCCCC)C(NS(=O)(=O)c1ccccc1)(C(=O)OCC)C(F)(F)F (stereo not given)	11%	42%	99% (active)	7%	28%	99.1% (active)	3%	48%	99% (active)	16%	63%	99.2% (active)	9%	47%	99.2% (active)	26%	79% (active)	99% (active)
CCCCCCn1c(SCC)c2ccccc2c1-c1nc(F)nc(F)n1	-14%	5%	89.1% (active)	-40%	-10%	92.8% (active)	-15%	10%	90.2% (active)	14%	52%	88.7% (active)	24%	36%	88.5% (active)	10%	34%	87.9% (active)
O=c1[nH]ccc(CNC23CC4CC(CC(C4)C2)C3)c1O	5%	11%	49.9%	10%	33%	21.4%	18%	67%	61.9%	10%	11%	39.9%	7%	49%	36.4%	6%	38%	81.5% (active)
CC(=O)Nc1ccc(/S(=N\S(=O)(=O)c2ccc(C)cc2)c2ccc(NC(C)=O)cn2)cc1 (stereo not given)	0%	6%	37%	-2%	1%	4.8%	0%	4%	0.7%	-8%	3%	73.3% (active)	-3%	0%	-1.75%	-2%	7%	-15.1%
